This note sets out measurements from PubChem BioAssay AID2778 (National Center for Advancing Translational Sciences (NCATS), 2010).

SMILES strings stand for the structures. Inconclusive results are not listed. Entries that show only a call come without a potency. The source made the active and inactive calls. The call rests on the fitted dose curve; in most records, active means well fitted inhibition curve with a large enough effect; inconclusive means small, poorly fitted or top-dose-only effect, or effect the other way; inactive means flat fitted curve, though single readings scatter.
Potency means the concentration at half of the fitted maximal effect.

In the experiment the target is Menin (Homo sapiens) (UniProt O00255). In words: Confirmation of Inhibitors Targeting the Menin-MLL Interaction in MLL Related Leukemias: Confirmation in an HTRF (commercial TR-FRET) Assay using His-tagged menin and biotin-labeled MLL peptide. As to conditions: His-menin / biotin-MLL peptide binding; series mostly up to 126 µM. The source says: qHTS Assay for Inhibitors Targeting the Menin-MLL Interaction in MLL Related Leukemias
Chain of Menin (Homo sapiens) (O00255 whole entry, looked up): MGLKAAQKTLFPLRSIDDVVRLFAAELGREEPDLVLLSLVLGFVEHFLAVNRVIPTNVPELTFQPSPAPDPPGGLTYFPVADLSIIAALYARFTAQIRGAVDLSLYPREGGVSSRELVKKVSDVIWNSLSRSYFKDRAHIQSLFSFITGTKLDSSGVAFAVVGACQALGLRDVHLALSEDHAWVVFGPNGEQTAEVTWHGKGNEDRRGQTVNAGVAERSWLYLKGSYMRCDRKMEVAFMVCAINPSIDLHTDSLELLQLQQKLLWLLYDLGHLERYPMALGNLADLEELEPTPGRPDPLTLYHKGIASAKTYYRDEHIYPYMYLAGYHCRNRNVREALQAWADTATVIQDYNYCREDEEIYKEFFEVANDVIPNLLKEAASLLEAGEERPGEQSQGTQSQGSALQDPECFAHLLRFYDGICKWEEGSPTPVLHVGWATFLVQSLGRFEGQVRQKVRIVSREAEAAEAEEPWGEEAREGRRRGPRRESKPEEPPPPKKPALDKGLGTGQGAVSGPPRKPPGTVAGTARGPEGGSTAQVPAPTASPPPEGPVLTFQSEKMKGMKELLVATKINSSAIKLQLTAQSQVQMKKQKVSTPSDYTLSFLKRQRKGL
NIH Chemical Genomics Center [NCGC]
NIH Molecular Libraries Probe Centers Network [MLPCN]
Assay Submitter (PI): Jolanta Grembecka, Tomasz Cierpicki, University of Virginia
Translocations of the MLL (Mixed Lineage Leukemia) gene are frequently found in human leukemias affecting both children and adults. Fusion of MLL to one of more than 60 genes results in generation of oncogenic proteins upregulating Hox genes, which are vital to blood cell development. Patients harboring fusion of the MLL gene suffer from aggressive leukemias and respond poorly to available therapies. All of the oncogenic fusion proteins have a preserved N-terminal fragment of MLL that has been identified to interact with menin. It has been recently discovered that association with menin is critical to the leukemogenic activity of the MLL fusion oncoproteins. Selective targeting of the menin-MLL interaction could provide an attractive therapeutic approach to develop novel drugs for MLL-related leukemias. Small molecules blocking the menin-MLL interaction should reverse the oncogenic potential of MLL fusion proteins.
We have developed and optimized a fluorescence polarization-based assay for the identification of Menin-MLL inhibitors. The assay was run employing two different MLL-derived peptides. The present assay uses a 12 amino acid peptide labeled with fluorescein at its N-terminus. This peptide consists of the menin high affinity binding motif from MLL and is potently bound by menin. Another peptide with a mutated sequence, labeled with Texas Red, was used in parallel as a less stringent screen for inhibitors.
The present assay uses an alternate technology to confirm hits from the primary screen - homogeneous time resolved fluorescence (HTRF).
The Menin protein, the MLL-wild type (w.t.) derived peptide (N-terminal 12 amino acids), the MLL-derived peptide labeled with Texas Red and the MLL-w.t. peptide labeled with Fluorescein were kindly supplied by laboratory of Dr. Jolanta Grembecka, University of Virginia. All protein and peptide solutions were stored in single use aliquots at -80C. The Eu3+ Cyrptate-conjugated mouse monoclonal antibody anti-6 Histidine (Eu3+-AB) and the Streptavidin-XL665 conjugate (XL665) were purchased from Cisbio International (Bedford, MA). All antibody and XL665 conjugate solution stocks were stored in single use aliquots at -20C. The Buffer components for all assays were purchased from Sigma-Aldrich (St. Louis, MO) and Invitrogen (Carlsbad, CA).
1. HTRF reaction buffer: 50 mM Tris-HCl pH 7.5, 50 mM NaCl, 1mM DTT.
Before use, 0.05% BSA is added.
2. His6-Menin protein, MLL-w.t. labeled with biotin.
Stored in singe use aliquots at -80C.
3. MLL-w.t. unlabeled peptide as positive control: 10 uM final in HTRF buffer.
1. Prepare His6-Menin at 200 nM, MLL-w.t.-biotin at 80 nM in HTRF buffer.
2. Prepare His6-Menin at 200 nM, MLL-w.t.-biotin at 80 nM and 10 uM MLL-w.t. unlabeled mixture in HTRF buffer.
3. Dispense 10 ul per well of reagent in step 1 in columns 2, 4-24 in a black 384 well plate, dispense 10 ul per well of reagents from steps 2 in column 1. Incubate plate at ambient for 15 minutes.
4. Transfer 1 uL per well of compound to plate and incubate at ambient for 1 hr.
5. Dispense 10uL of the donor (6His-Cryptate, 3.5 nM final conc.) and acceptor (SA_XL, 10nM final conc.) complex in the HTRF buffer with 0.01% BSA. Incubate for 1h.
On the technique in general: TR-FRET usually uses a lanthanide donor and a delayed reading to cut background.
Take `COCCn1c(C)c(C)c2c(NCCc3ccccc3)ncnc21`: the Potency result is “inactive”.

Regarding `Cc1ccc(C)n1-c1ccc(N(C)C)cc1`, the Potency result was “inactive”.

For `O=C(Nc1nccs1)C(Br)C(Br)c1ccccc1` (stereo not given), the Potency entry was “inactive”.

As to `COc1cccc(NC(=O)N2CCCc3ccccc32)c1`, the Potency entry is “inactive”.

For `C[C@H](NC(=O)c1cc2c(cn1)[nH]c1ccccc12)C(=O)O`, the Potency is 79.4 µM (active).

As for `Cc1cc(C)c2c(=O)cc(C(=O)NCc3ccccc3)oc2c1`, the Potency entry was “inactive”.

On to `CCN1CCN(CC(=O)Nc2ccc(C(C)=O)cc2)CC1`, for which the Potency result is “inactive”.

On to `COc1ccc(/C=C(\C#N)C(=O)NCc2ccccc2)cc1`, for which the Potency entry was “inactive”.

With `COc1ccc(OC)c(C2C3=C(N=c4s/c(=C\c5cccc(O)c5)c(=O)n42)c2ccccc2CC3)c1` (stereo not given), the Potency result is “inactive”.

Turning to `COC(=O)C1[C@H]2SC(C)(C)C(C(=O)OC)N2C(=O)N1Cc1nc2ccccc2s1` (stereo not given in full), the Potency entry was “inactive”.

As for `NC(=O)C1CCN(C2=C(Cl)C(=O)c3ccccc3C2=O)CC1`, the Potency result was “inactive”.

`Cc1nc(N2CCN(C)CC2)c2c3c(sc2n1)CCCC3`: the Potency entry is “inactive”.

For the molecule `CCOc1ccccc1N(CC(=O)Nc1ccccc1C(=O)N1CCCC1)S(C)(=O)=O`, the Potency entry is “inactive”.

As for `COc1ccc(C2=C(CN(C)C)C(c3ccccc3)c3ccccc3O2)cc1` (stereo not given), the Potency result is “inactive”.

Take `O=S(=O)(NCCc1c[nH]c2ccccc12)c1ccccc1`: the Potency entry is “inactive”.

`O=C1Cc2ccccc2Sc2c(OCCN3CCCCC3)cccc21`: the Potency entry was “inactive”.

Consider `O=C(c1cc(F)c(F)cc1Cl)N1CCN(c2ncccn2)CC1`, for which the Potency entry was “inactive”.

As for `Cc1ccc(S(=O)(=O)c2cc(OC(=O)c3ccco3)ccc2OC(=O)c2ccco2)cc1`, the Potency entry was “inactive”.

For the molecule `Cc1sc2ncnc(NC3CCN(Cc4ccccc4)CC3)c2c1C`, the Potency was 126 µM (active).

For the molecule `CCCNC(=O)c1ccc2c(=O)c(O)c(C)[nH]c2c1`, the Potency result was “inactive”.

As for `CCOC(=O)N1CCN(CC(=O)N2c3ccccc3Sc3ccccc32)CC1`, the Potency result is “inactive”.

On to `CCc1cc2c(N3CCN(C(=O)c4ccco4)CC3)ncnc2s1`, for which the Potency is 100 µM (active).

For `O=C(NNCS(=O)(=O)O)c1ccncc1`, the Potency result was “inactive”.

Take `COc1ccc(CN2CCC(Cc3ccccc3)CC2)c(C)c1C`: the Potency result is “inactive”.

As to `Clc1ccc(-c2nnc(-c3ccccc3)nc2-c2c[nH]c3ccccc23)cc1`, the Potency result is “inactive”.

As to `CCOC(=O)N1CCN(C(=O)c2oc3ccc(S(=O)(=O)N(CC)CC)cc3c2C)CC1`, the Potency result was “inactive”.

With `O=C(CSc1nc(O)cc(=O)n1-c1ccccc1)c1ccc(Br)cc1`, the Potency entry was “inactive”.

Turning to `COc1cc(OC)c2ccc(=O)oc2c1C(CCN1CCOCC1)c1ccc(N(C)C)cc1` (stereo not given), the Potency result was “inactive”.

On to `CN(C)/C=C(/C(=O)c1ccc(Cl)cc1)S(=O)(=O)c1ccc(Cl)cc1`, for which the Potency result is “inactive”.

With `Cc1ccc(C2=NN(C(=O)c3ccccc3F)C(c3ccccc3F)C2)cc1` (stereo not given), the Potency entry is “inactive”.

Turning to `O=C(O)/C(=C\c1ccc(F)cc1)c1ccc(-c2ccccc2)cc1`, the Potency entry was “inactive”.

On to `CC(=O)c1ccc2c(c1)N(CCCN1CCC(CCO)CC1)c1ccccc1S2`, for which the Potency entry is “inactive”.

In the case of `CCCC(=O)Nc1cccc(NC(=O)c2ccc([N+](=O)[O-])cc2Cl)c1`, the Potency entry was “inactive”.

As for `CC(=O)c1cccc(NS(=O)(=O)c2ccc(N/C=C\C(=O)c3ccc(F)cc3)cc2)c1`, the Potency result is “inactive”.

As for `CCOC(=O)C1CCN(CC(O)COCc2ccccc2)CC1` (stereo not given), the Potency result is “inactive”.

Take `COc1ccc(Cn2nnnc2C(c2ccccc2)N2CCN(C3CCCC3)CC2)cc1` (stereo not given): the Potency entry was “inactive”.

As to `Cc1ccccc1CN1CCN(C(C)C(=O)NCc2ccccc2)CC1` (stereo not given), the Potency result was “inactive”.

As for `O=C1C(=O)c2ncccc2-c2cccnc21`, the Potency entry is “inactive”.

In the case of `CCOC(=O)N1CCN(CCC(=O)c2ccc(Br)cc2)CC1`, the Potency entry was “inactive”.

In the case of `CCOc1cc(C(c2c(C)[nH][nH]c2=O)c2c(C)[nH][nH]c2=O)cc(Br)c1OC`, the Potency entry was “inactive”.
